From the OligoGym collection

Each sequence was assayed against UTS2D (assay: pooled miR-30 sensor sort-seq; sequence = guide strand). Details: shRNA.
Further: reference of the scale not given here.

Sequence | sensor-assay potency score (higher = more potent)
TAGGAGTCCAAAGCAAACAGTG | -0.558
TTGTATATTTTTTATCTGGAAA | -1.16
TAAGATATGGTCGTCCATGCAC | -0.532
TTATTCAGTAGAGCCAGCAATA | -1.61
TTTTAGCTTTTCCAGCTGGTTA | -0.983

What follows are sequences tested against UXS1 in the same assay as above. Details: shRNA.

Sequence | sensor-assay potency score (higher = more potent)
TTTTAGTTCACCATTTTCCTGG | 0.218
TAGGATTGTGTGTTCTTCTGGG | 0.906
TTGTCTGAGACCCGGATCCGTA | -1.19
TTAACTGAGCAAATTCTAGGAT | 0.0899
TAGATCGCTGACGTACTGGAAC | -0.778
TTCAACCATCTCTTCAATCTTG | -0.0638
TATACATGTAGTTTGGAGGGGA | 0.245
TAATTAACTGAGCAAATTCTAG | -1.25
TAACTGAGCAAATTCTAGGATT | -0.862
TTAGTGGTTCAACCATCTCTTC | -1.31
TATCTGGTCAACCTCGATGTAG | -1.33
TTTGTTTAAACCTTCCTCCAGC | -0.24

These sequences were tested against VAMP1 in the same assay as above. Details: shRNA.

Sequence | sensor-assay potency score (higher = more potent)
TTTGGTGGAAGTACAACTGTTG | 0.106
TGCTGTAGTCGTCTGTTACTGG | -0.0703
TTTTGTTGCACATTTGCTCATG | -0.374
TTGACTGCAAAGTCCCAGGGTT | 0.215
TTACTGGTCATGTTAGGAGGAG | -0.535
TTTAGCTTGGCAGCACTGCTCT | -0.465
ATGATCATCATCTTGCAGTTTT | -0.861
ATAACTACCACGATGATGGCAC | 0.289
TAGCTTGGCAGCACTGCTCTCA | -0.655
TAGTCGTCTGTTACTGGTCATG | -1.49
TATGATGTCCACCACCTCCTCC | -0.679
AGCATGATCATCATCTTGCAGT | -1.92

What follows are sequences tested against VAMP8 in the same assay as above. Details: shRNA.

Sequence | sensor-assay potency score (higher = more potent)
TAATATTCTTAACTCCCTCCAC | 0.103
TTTTCGAGCCACCTTCTGCGAT | -1.17
TTTCGAGCCACCTTCTGCGATG | -0.89
TTCTGGGTCATAATATTCTTAA | -1.25
ATCTTCACGTTCTTCCACCAGA | -1.17
AAGGACAATCATCTTCACGTTC | -0.269
TCTTCCACCAGAATTTTCGAGC | -0.564
AGATCCTCTGTCTTGTTGCGGA | -1.4
ATGATAAAAACAATCACGCAGA | -0.843
ATCATCTTCACGTTCTTCCACC | -0.825
ATGTCGTCTTGAAGTGCTCAGA | -1.56
